High-throughput results: PubChem, several laboratories
Bim-Bcl-XL = human Bim-Bcl-XL interaction inhibition | Q07817 | Bim peptide-Bcl-XL binding, bead flow cytometry, fluorescence | inhibition, % at 10 µM | 190,000 compounds, 0.04% hits | AID 1007
Target sequence (Q07817 whole entry, looked up): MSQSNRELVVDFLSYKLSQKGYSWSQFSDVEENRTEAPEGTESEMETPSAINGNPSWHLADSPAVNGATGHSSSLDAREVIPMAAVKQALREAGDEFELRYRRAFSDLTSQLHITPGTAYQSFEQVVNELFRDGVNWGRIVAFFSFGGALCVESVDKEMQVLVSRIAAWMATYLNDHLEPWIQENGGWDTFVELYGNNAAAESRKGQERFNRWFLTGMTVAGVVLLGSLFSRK
Bcl-2 Bim block = disrupts Bim peptide binding to human Bcl-2. Bead-based flow cytometry, Bim peptide-Bcl-2 binding. inhibition, % at 10 µM. 190,000 compounds, 0.06% hits; in the data active means inhibition above about 40%; inconclusive means no clear call, values can overlap the other calls
Target sequence (P10415 whole entry, looked up): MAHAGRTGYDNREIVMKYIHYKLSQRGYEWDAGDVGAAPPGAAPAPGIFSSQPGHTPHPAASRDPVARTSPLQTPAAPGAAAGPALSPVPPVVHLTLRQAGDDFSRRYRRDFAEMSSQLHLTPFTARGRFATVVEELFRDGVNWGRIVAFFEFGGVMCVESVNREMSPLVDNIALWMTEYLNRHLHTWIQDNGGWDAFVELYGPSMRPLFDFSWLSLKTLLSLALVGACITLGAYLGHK
Bfl-1 Bim block = disrupts Bim binding to human Bfl-1; Bead-based flow cytometry, Bim-Bfl-1 binding inhibition; inhibition, % at 10 µM; 190,000 compounds, 0.12% hits; AID 1008
Bim-Bcl-B = inhibitors of Bim-Bcl-B interaction, human; bead-based flow cytometry, Bim peptide-Bcl-B binding; inhibition, % at 10 µM; 190,000 compounds, 0.073% hits; AID 951
Arbovirus inh = antivirals against arbovirus infection; arbovirus infection cell-based antiviral screen; inhibition, % at 10 µM; 200,000 compounds, 0.37% hits; in the data active means inhibition above about 30%
Bcl-W Bim block = disrupts Bim peptide binding to human Bcl-W. Q92843. bead-based flow cytometry. inhibition, % at 10 µM. 190,000 compounds, 0.02% hits. AID 952;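 further: higher means less fluorescent Bim peptide bound to Bcl-W beads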
Each line names hits and unclear results; the compound was inactive in the other large screens; ! = not confirmed by another sample. Compounds with a hit are over-represented: about 0.56% of the library has one in this group of screens. Unless noted, no stated cut-off is given here; in the data, active means inhibition above about 40%.

O=C(NCCO)Nc1ccc2nc(-c3ccco3)c(-c3ccco3)nc2c1	Bfl-1 Bim block 43.0
CN(CC(O)Cn1c2ccccc2c2ccccc21)S(C)(=O)=O (configuration not stated)	none
CN(CC(=O)Nc1ccc(Cl)c(Cl)c1)Cc1nnc(-c2ccc(F)cc2)o1	none
CCOC(=O)c1ccc(N/C(=N\S(=O)(=O)c2ccc(F)cc2F)c2ccccc2)cc1	none
Cc1nc2ccc(NC(=O)c3ccc(Cl)c([N+](=O)[O-])c3)cc2s1	none
O=[N+]([O-])c1ccccc1S(=O)(=O)Oc1ccc(C(=S)N2CCOCC2)cc1	none
CSc1nsc2nc(=O)c(/C=C3\C=Nc4ccccc43)c(N)n12	Arbovirus inh 38
CC(=O)c1ccc(NC(=O)c2ccc3nc(-c4ccco4)c(-c4ccco4)nc3c2)cc1	Bfl-1 Bim block 51.0
COC(=O)C(C(=O)OC)c1ccc(N)cc1	none
CCC1=NN2C(=N)/C(=C\c3cccn3-c3c(C)cccc3C)C(=O)N=C2S1	Arbovirus inh 31
N[C@@H](Cc1cc(I)c(Oc2ccc(O)c(I)c2)c(I)c1)C(=O)O	Arbovirus inh 47!
COCCN(C(=O)C1CCCC1)c1c(N)n(Cc2ccccc2)c(=O)[nH]c1=O	none
Cc1ccc(-c2csc(N/N=C/c3ccco3)n2)cc1	none
Cc1ccc(C(=O)Nc2sc3c(c2C(=O)O)CCCCC3)o1	Arbovirus inh 47.2
CC(C)(C)c1ccc(C(=O)Nc2ccc(NC(=O)C(=O)O)cc2)o1	none
CN(CCCOc1ccccc1Br)Cc1ccccc1	Bim-Bcl-XL 102, Bcl-2 Bim block 91, Bfl-1 Bim block 99, Bim-Bcl-B 108, Bcl-W Bim block 98
COc1ccc(C(=S)N2CCCCCC2)cc1	Bim-Bcl-XL 53, Bfl-1 Bim block 52, Bcl-W Bim block 46
CC(CCc1ccccc1)NC(=O)C1CCN(S(=O)(=O)N2CCCCC2)CC1 (configuration not stated)	Bim-Bcl-XL 41
CN(C(=O)c1coc(=O)c2ccccc12)c1ccc(F)cc1	none
Cc1cc(F)ccc1NCc1ccc([N+](=O)[O-])cc1	none
CCC1=NN2C(=N)/C(=C\c3cccn3-c3cccc(Cl)c3)C(=O)N=C2S1	none
CCSc1nnc(NC(=O)c2ccc(Br)s2)s1	Arbovirus inh 31
COc1ccccc1N1CCN(/N=C\c2sccc2C)CC1	none
CC(C)n1c(NCCc2ccccc2)nc2c1c(=O)n(C)c(=O)n2C	Arbovirus inh 30
C(=N\Nc1nc(-c2ccccc2)cs1)/c1cccs1	Arbovirus inh 35
Cn1c(CCNC(=O)C2CCCCC2)nc2cc(NC(=O)c3cccs3)ccc21	Bcl-2 Bim block 91.0, Bfl-1 Bim block 59.0, Bim-Bcl-B 86.0
CN(Cc1ccccc1)C(=O)c1[nH]cnc1C(=O)N[C@@H](CCCCNC(=O)OC(C)(C)C)C(=O)OC(C)(C)C	Bcl-2 Bim block 83.0, Bfl-1 Bim block 45.0, Bim-Bcl-B 73.0
COC(=O)c1ccc(NC(=O)c2ccccc2NS(C)(=O)=O)cc1	Arbovirus inh 52
Cc1ccccc1C(=O)Oc1cc(N)n(S(=O)(=O)c2ccccc2)n1	none
COc1cccc(CN=C2Nc3ccccc3CS2)c1	Arbovirus inh 30
CCOc1ccccc1C(=O)Nc1cnn(Cc2ccc(F)cc2)c1	none
CCOC(=O)c1c(-c2ccc(C)c(C)c2)csc1NC(=O)C1CC=CCC1C(=O)O (configuration not stated)	Arbovirus inh 40.9
Cc1cc(/C=C2/C(=N)N3C(=NC2=O)SN=C3S(C)(=O)=O)c(C)n1-c1ccc(F)cc1	Arbovirus inh 37
CCOC(=O)c1cc2c(=O)n3ccccc3nc2n(Cc2ccco2)c1=NC(=O)c1cccnc1	none
c1ccc(-c2csc3ncnc(NCCCN4CCOCC4)c23)cc1	Arbovirus inh 43
CC1=Nc2ccccc2/C1=C/c1c(N)n2c(S(=O)(=O)CC(C)C)nsc2nc1=O	none
O=C(NCCCO)c1ccc2nc(-c3ccco3)c(-c3ccco3)nc2c1	Bfl-1 Bim block 52.0
COc1ccc(Oc2ccc(S(=O)(=O)N3CCCCC3)cc2S(=O)(=O)N2CCCCC2)cc1	Arbovirus inh 36 (no result: Bim-Bcl-XL, Bcl-2 Bim block, Bfl-1 Bim block, Bim-Bcl-B, Bcl-W Bim block)
O=C(O)c1cccc(-n2cccc2C=C2C(=O)c3ccccc3C2=O)c1	none
COc1ccccc1-n1c(C)cc(/C=C2/C(=N)N3C(=NC2=O)SN=C3S(C)(=O)=O)c1C	Arbovirus inh 35
C/C(=N\Nc1nc2ccccc2[nH]1)c1ccc2c(c1)OCO2	Arbovirus inh 36
CN1C(=O)/C(=C/c2ccc(-c3ccccc3[N+](=O)[O-])o2)SC1=Nc1ccc(Cl)c(C(=O)O)c1	Bim-Bcl-XL 64, Bim-Bcl-B 44, Bcl-W Bim block 44
Cc1nn(CC(=O)OCCOc2ccc(Br)cc2)c(C)c1[N+](=O)[O-]	Arbovirus inh 61
CN(c1ccccc1)c1ccc(/C=C(\CCC(=O)O)c2nc3ccccc3s2)cc1[N+](=O)[O-]	Arbovirus inh 37
O=C(Nc1ccc2nc(-c3ccco3)c(-c3ccco3)nc2c1)N1CCN(c2ccccn2)CC1	Bfl-1 Bim block 53.0
N#Cc1c(-c2ccncc2)c2c([nH]c1=S)CCCC2	none
Cc1ccc2nc(-c3ccc(Br)o3)oc(=O)c2c1	Arbovirus inh 37
CC(C)Oc1ccc(C(=O)NC(=S)N2CCOCC2)cc1	none
COc1ccccc1CCc1nnc(CCC(=O)NCC[C@@H]2C[C@@H]3C=C[C@H]2C3)o1	none
Cc1cc(/C=c2\sc3nc4ccccc4n3c2=O)c(C)n1-c1ccc(C(=O)O)cc1	Arbovirus inh 37.2
CCc1c(C)nc(SC(C(=O)O)c2ccccc2)c(C#N)c1C (configuration not stated)	none
Cc1ccc(C(=O)N/C(=C\c2ccco2)C(=O)NCc2cccnc2)cc1	none
CCN=c1scc(C)n1/N=C/c1ccc(O)c(O)c1O	Bfl-1 Bim block 51
CC(C)Cc1nc2ccccc2n1CCc1ccccc1	none
CCOc1ccc2nc(NC(=O)Nc3cccs3)sc2c1	Arbovirus inh 36
C=C(C)CNC(=S)Nc1nc2c(cc1C(=O)OCC)CCCC2	none
CCc1nn2c(N)c(/C=C3\C=Nc4ccccc43)c(=O)nc2s1	Arbovirus inh 31
CCN=c1scc(-c2ccco2)n1/N=C/c1ccc(O)cc1	none
N/C(=N\OC(=O)CSc1ccccc1)c1cccc([N+](=O)[O-])c1	none
c1ccc(CSc2ccc(-c3cccnc3)nn2)nc1	Arbovirus inh 30.4
COc1cc(/C=N/NC(=S)Nc2cccc(S(=O)(=O)N(C)C)c2)ccc1O	none
COc1ccc(-n2cccc2/C=C2/NC(=O)N(c3cccc(Cl)c3)C2=O)cc1	none
O=S1(=O)N=C(N(CCO)/N=C/c2ccccc2)c2ccccc21	none
COc1ccc(-n2cccc2/C=C2\C(=N)N3N=C(c4ccco4)SC3=NC2=O)cc1	Arbovirus inh 39
